The full data set covers some 7,900 targets. This sample favours those with a hit. About 0.6% of all pairs of compound and target were hits.
What was measured:
Experiment in all cases: log2 fold change, soluble protein after heating vs DMSO (PISA); higher = thermal stabilisation; K562 cells, 10 uM, 30 min; active = over 0.2 and 3.5 SD of the protein, either way, in both replicates (recomputed)
crizotinib = compound: C[C@@H](Oc1cc(-c2cnn(C3CCNCC3)c2)cnc1N)c1c(Cl)ccc(F)c1Cl [crizotinib]
In short: (§1)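 K562 cells at 2×10^6 cells/mL were exposed to 10 μM compound for 30 min, then aliquots were heated for 3 min across 48°C-58°C, pooled, and extracted in PBS containing 0.5% NP-40 at 4°C. The supernatant after 21,000xg for 90 min was taken as soluble protein and measured by TMTpro 16plex LC-MS/MS with channel sums equalised. Thermal stability is reported relative to control samples, with values from duplicates. Fold changes are given on a log2 scale.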

[1] = compound: C[C@H](C1=CC=C(C=C1)C(=O)NC2=C3C=CNC3=NC=C2)N
In short: as §1

tozasertib = compound: Cc1cc(Nc2cc(N3CCN(C)CC3)nc(Sc3ccc(NC(=O)C4CC4)cc3)n2)n[nH]1 [tozasertib]
In short: as §1

doramapimod = compound: Cc1ccc(-n2nc(C(C)(C)C)cc2NC(=O)Nc2ccc(OCCN3CCOCC3)c3ccccc23)cc1 [doramapimod]
In short: as §1

[2] = compound: Cn1cc(-c2ccc3c(c2)CCN3C(=O)Cc2cccc(C(F)(F)F)c2)c2c(N)ncnc21
In short: as §1

tipifarnib = compound: Cn1cncc1[C@@](N)(c1ccc(Cl)cc1)c1ccc2c(c1)c(-c1cccc(Cl)c1)cc(=O)n2C [tipifarnib]
In short: as §1

mubritinib = compound: FC(F)(F)c1ccc(/C=C/c2nc(COc3ccc(CCCCn4ccnn4)cc3)co2)cc1 [mubritinib]
In short: as §1

[3] = compound: CS(=O)(=O)c1ccc(-c2cnc(N)c(C(=O)Nc3ccccc3)n2)cc1
In short: as §1

[4] = compound: C[C@@H]1COCCN1C2=NC(=NC(=C2)C3(CC3)S(=O)(=O)C)C4=C5C=CNC5=CC=C4
In short: as §1

ispinesib = compound: Cc1ccc(C(=O)N(CCCN)[C@@H](c2nc3cc(Cl)ccc3c(=O)n2Cc2ccccc2)C(C)C)cc1 [ispinesib]
In short: as §1

bafetinib = compound: Cc1ccc(NC(=O)c2ccc(CN3CC[C@H](N(C)C)C3)c(C(F)(F)F)c2)cc1Nc1nccc(-c2cncnc2)n1 [bafetinib]
In short: as §1

nilotinib = compound: Cc1cn(-c2cc(NC(=O)c3ccc(C)c(Nc4nccc(-c5cccnc5)n4)c3)cc(C(F)(F)F)c2)cn1 [nilotinib]
In short: as §1

[5] = compound: Cc1nc(Nc2n[nH]c3c2CN(C(=O)N[C@H](CN(C)C)c2ccccc2)C3(C)C)c2sccc2n1
In short: as §1

[6] = compound: Cc1ncc(-c2ccnc(Nc3ccc(S(C)(=O)=O)cc3)n2)n1C(C)C
In short: as §1

[7] = compound: Cn1cc(-c2ccc3nnc(C(F)(F)c4ccc5ncccc5c4)n3n2)cn1
In short: as §1

duvelisib = compound: C[C@H](Nc1ncnc2nc[nH]c12)c1cc2cccc(Cl)c2c(=O)n1-c1ccccc1 [duvelisib]
In short: as §1

gandotinib = compound: Cc1cc(Nc2cc(CN3CCOCC3)c3nc(C)c(Cc4ccc(Cl)cc4F)n3n2)n[nH]1 [gandotinib]
In short: as §1

[8] = compound: Cc1cc(SCc2sc(-c3ccc(C(F)(F)F)cc3)nc2C)ccc1OCC(=O)O
In short: as §1

[9] = compound: Cc1cccc(CC(=O)N2CCc3c2ccc(-c2cn(C)c4ncnc(N)c24)c3F)n1
In short: as §1

dasatinib = compound: Cc1nc(Nc2ncc(C(=O)Nc3c(C)cccc3Cl)s2)cc(N2CCN(CCO)CC2)n1 [dasatinib]
In short: as §1

Measured: log2 fold change

ING5 (UniProt Q8WYH8)
inactive: crizotinib -0.36 | [1] -0.018 | tozasertib -0.079 | doramapimod -0.019 | [2] 0.164 | tipifarnib 0.045 | mubritinib 0.206

MAP4 isoform 5 (UniProt P27816)
inactive: [3] 0.096 | [4] -0.159 | ispinesib -0.042 | bafetinib -0.028 | nilotinib -0.181 | [5] 0.028 | [6] 0 | [7] -0.037 | tipifarnib 0.066 | mubritinib 0.027

KXD1 (UniProt Q9BQD3)
UniProt Q9BQD3, sequence (Q9BQD3 whole entry, looked up): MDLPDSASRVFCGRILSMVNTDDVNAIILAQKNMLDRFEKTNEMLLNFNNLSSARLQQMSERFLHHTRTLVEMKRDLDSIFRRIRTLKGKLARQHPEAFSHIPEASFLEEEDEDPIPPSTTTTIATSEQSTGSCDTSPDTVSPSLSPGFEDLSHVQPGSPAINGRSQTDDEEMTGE
inactive: [4] 0.118 | [1] -0.009 | duvelisib 0.067 | gandotinib -0.156 | tozasertib -0.046 | [8] 0.012 | ispinesib -0.078 | bafetinib -0.131 | [9] 0.045 | dasatinib -0.082 | [2] 0.019 | [7] 0.085 | tipifarnib 0.024 | mubritinib 0.052

MAP2K5 (UniProt Q13163)
inactive: crizotinib -0.012 | [1] 0.072 | duvelisib -0.049 | [8] -0.171 | doramapimod 0.053 | ispinesib 0.123 | dasatinib 0.063 | [2] 0.06 | [7] 0

MCOLN3 (UniProt Q8TDD5)
UniProt Q8TDD5, sequence (Q8TDD5 whole entry, looked up): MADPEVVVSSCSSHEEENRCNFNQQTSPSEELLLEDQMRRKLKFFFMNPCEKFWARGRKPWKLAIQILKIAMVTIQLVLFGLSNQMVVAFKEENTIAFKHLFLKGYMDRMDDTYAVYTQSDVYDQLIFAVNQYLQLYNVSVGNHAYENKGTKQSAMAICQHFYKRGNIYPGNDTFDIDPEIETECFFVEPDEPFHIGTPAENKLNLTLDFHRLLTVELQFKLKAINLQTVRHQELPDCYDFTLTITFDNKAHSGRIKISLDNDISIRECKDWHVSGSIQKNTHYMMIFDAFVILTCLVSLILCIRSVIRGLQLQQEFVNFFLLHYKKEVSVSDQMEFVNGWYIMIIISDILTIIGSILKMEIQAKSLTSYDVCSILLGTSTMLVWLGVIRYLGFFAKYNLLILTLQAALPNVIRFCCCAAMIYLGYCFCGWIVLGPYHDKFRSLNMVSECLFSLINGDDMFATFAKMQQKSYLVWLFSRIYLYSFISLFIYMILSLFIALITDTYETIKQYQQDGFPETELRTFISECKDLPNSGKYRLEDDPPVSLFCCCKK
inactive: gandotinib 0.022 | tozasertib -0.112 | ispinesib -0.255 | bafetinib -0.03 | [9] -0.183 | nilotinib -0.289 | [5] -0.113 | [6] 0.041 | [7] 0.079 | tipifarnib 0.072 | mubritinib 0.05

KIZ (UniProt Q2M2Z5)
inactive: crizotinib -0.032 | [1] -0.115 | gandotinib 0.063 | doramapimod 0.071 | ispinesib -0.047 | [9] 0.268 | [2] -0.446 | [7] 0.196 | tipifarnib 0.217

LSR isoform 3 (UniProt Q86X29)
inactive: [3] 0.052 | [1] -0.138 | duvelisib 0.179 | tozasertib -0.324 | [8] -0.118 | dasatinib -0.074 | [2] 0.026 | tipifarnib 0.101 | mubritinib 0.435

KIF13A isoform 4 (UniProt Q9H1H9)
inactive: [3] -0.363 | [1] -0.019 | [2] 0.069

IKZF1 isoform 2 (UniProt Q13422)
inactive: [3] 0.081 | [1] 0.059 | tozasertib 0.055 | ispinesib -0.034 | bafetinib -0.217 | nilotinib 0.101 | [5] -0.018 | [6] 0.043 | [2] -0.026 | [7] 0.015 | mubritinib -0.024

MFSD12 isoform 3 (UniProt Q6NUT3)
UniProt Q6NUT3, sequence (Q6NUT3 whole entry, looked up): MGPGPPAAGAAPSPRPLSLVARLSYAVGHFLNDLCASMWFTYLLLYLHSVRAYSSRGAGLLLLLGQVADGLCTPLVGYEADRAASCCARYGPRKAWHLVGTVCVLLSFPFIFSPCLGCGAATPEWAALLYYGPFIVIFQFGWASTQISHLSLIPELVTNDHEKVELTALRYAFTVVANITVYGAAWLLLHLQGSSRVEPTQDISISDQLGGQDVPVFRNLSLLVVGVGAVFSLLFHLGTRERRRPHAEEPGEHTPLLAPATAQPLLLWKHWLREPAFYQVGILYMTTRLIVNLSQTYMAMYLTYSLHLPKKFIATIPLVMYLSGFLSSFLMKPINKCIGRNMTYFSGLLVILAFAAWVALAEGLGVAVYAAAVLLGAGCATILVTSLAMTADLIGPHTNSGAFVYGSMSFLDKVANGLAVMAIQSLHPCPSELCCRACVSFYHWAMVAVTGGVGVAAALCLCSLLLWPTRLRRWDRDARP
inactive: [3] 0.17 | [1] -0.213 | duvelisib 0.109 | gandotinib -0.122 | tozasertib 0.063 | [8] 0.065 | [9] 0.047 | dasatinib -0.093 | [2] -0.124

KIF1B isoform 3 (UniProt O60333)
inactive: mubritinib 0.168

MFSD8 (UniProt Q8NHS3)
inactive: crizotinib -0.013 | [4] 0.04 | [1] -0.023 | duvelisib -0.108 | gandotinib -0.018 | tozasertib 0.055 | [8] -0.015 | doramapimod 0.131 | ispinesib -0.208 | bafetinib -0.006 | [9] -0.12 | dasatinib 0.061 | [2] -0.007 | [7] 0.017 | tipifarnib -0.042 | mubritinib -0.002

KMT5A (UniProt Q9NQR1)
inactive: [3] 0.018 | gandotinib 0.038 | [9] -0.218

MAGEA8 (UniProt P43361)
inactive: crizotinib -0.003 | [1] 0.134 | duvelisib -0.082 | tozasertib -0.007 | [8] -0.002 | doramapimod 0.037 | ispinesib -0.034 | bafetinib 0.022 | [9] -0.265 | [5] -0.207 | dasatinib 0.019 | [6] 0.016 | [2] 0.008 | [7] -0.003 | tipifarnib -0.01
active: gandotinib -0.472 | nilotinib -0.372

LEPROT (UniProt O15243)
inactive: [4] -0.149 | [1] 0.083 | duvelisib 0.045 | gandotinib 0.081 | tozasertib 0.003 | [8] -0.026 | [9] 0.03 | dasatinib 0.188 | [2] -0.193 | mubritinib 0.041

LRRFIP1 isoform 4 (UniProt Q32MZ4)
UniProt Q32MZ4, sequence (Q32MZ4 whole entry, looked up): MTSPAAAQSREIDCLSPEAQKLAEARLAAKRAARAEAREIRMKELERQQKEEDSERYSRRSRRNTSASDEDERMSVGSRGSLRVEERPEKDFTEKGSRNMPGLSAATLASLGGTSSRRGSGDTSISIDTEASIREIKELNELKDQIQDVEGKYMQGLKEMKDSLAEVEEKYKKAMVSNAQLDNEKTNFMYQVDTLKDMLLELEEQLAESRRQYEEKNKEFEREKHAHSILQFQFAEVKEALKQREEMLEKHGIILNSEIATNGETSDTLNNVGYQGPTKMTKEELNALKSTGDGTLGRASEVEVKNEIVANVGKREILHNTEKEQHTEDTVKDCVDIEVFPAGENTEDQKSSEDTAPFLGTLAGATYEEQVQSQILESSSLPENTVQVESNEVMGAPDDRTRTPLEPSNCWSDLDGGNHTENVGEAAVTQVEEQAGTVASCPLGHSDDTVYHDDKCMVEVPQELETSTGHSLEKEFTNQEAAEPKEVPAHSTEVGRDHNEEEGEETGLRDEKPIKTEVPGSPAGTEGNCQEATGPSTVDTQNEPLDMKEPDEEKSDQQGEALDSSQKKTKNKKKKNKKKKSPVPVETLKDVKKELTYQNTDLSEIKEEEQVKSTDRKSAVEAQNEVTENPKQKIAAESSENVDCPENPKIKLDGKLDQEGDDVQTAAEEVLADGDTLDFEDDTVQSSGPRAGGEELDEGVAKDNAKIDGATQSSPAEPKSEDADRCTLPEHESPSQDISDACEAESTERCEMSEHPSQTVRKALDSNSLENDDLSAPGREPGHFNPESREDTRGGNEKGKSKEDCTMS
inactive: crizotinib 0.012 | [4] 0.175 | [1] 0.59 | duvelisib 0.025 | gandotinib 0.548 | [8] -0.025 | doramapimod -0.016 | [9] -0.046 | dasatinib -0.095 | [2] -0.226

MAP4K4 isoform 6 (UniProt O95819)
UniProt O95819, sequence (O95819 whole entry, looked up): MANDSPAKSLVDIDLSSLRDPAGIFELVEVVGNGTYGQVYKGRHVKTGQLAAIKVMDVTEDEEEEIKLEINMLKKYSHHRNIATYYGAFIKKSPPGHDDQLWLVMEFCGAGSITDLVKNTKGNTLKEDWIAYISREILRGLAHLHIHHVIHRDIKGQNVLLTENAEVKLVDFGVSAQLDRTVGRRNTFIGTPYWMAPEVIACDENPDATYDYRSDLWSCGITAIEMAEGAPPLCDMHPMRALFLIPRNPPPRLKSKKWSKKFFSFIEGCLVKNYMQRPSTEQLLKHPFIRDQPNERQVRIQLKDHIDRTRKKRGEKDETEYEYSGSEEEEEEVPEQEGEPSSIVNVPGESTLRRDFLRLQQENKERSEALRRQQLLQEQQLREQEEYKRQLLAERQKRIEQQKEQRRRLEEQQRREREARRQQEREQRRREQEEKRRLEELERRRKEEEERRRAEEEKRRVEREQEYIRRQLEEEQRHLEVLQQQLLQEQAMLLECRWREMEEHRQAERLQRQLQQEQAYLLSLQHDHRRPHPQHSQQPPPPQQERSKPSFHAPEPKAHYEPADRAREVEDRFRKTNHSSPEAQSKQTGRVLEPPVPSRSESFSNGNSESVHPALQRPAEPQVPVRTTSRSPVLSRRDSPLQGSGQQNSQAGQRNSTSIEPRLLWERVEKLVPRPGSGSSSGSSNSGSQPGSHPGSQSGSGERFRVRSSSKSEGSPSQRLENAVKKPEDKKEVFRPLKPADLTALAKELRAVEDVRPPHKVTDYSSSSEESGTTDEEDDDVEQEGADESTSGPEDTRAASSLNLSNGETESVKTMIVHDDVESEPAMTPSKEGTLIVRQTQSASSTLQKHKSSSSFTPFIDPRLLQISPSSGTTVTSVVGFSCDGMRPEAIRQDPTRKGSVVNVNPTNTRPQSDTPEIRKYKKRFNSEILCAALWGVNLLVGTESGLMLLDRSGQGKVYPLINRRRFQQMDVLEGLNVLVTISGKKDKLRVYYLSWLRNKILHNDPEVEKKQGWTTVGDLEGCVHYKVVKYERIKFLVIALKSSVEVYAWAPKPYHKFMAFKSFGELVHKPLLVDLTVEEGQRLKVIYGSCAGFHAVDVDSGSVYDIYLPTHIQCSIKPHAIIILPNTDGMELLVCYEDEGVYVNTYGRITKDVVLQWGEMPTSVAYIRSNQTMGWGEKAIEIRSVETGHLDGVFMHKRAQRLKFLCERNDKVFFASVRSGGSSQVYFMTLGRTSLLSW
inactive: [3] -0.019 | [1] -0.305 | duvelisib -0.152 | tozasertib -0.132 | [8] -0.025 | nilotinib 0.047 | [5] -0.034 | dasatinib -0.001 | [6] 0.008 | [2] 0.1 | mubritinib 0.02

KIF21A (UniProt H0YI78)
inactive: ispinesib -0.041 | [7] 0.134

MAP4K5 (UniProt Q9Y4K4)
inactive: [3] 0.019 | [4] 0.072 | [1] 0.24 | gandotinib -0.067 | tozasertib -0.088 | doramapimod -0.064 | ispinesib -0.045 | bafetinib -0.064 | [9] -0.001 | nilotinib 0.136 | [5] -0.093 | [6] -0.116 | [2] -0.125 | [7] 0.019 | tipifarnib -0.146 | mubritinib 0.022

MAP4K2 (UniProt Q12851)
inactive: [3] -0.032 | [1] -0.129 | tozasertib 0.158 | doramapimod -0.091 | bafetinib -0.116 | nilotinib -0.187 | [5] 0.024 | [6] -0.13 | [2] -0.135 | tipifarnib -0.048

LIN52 (UniProt Q52LA3)
UniProt Q52LA3, sequence (Q52LA3 whole entry, looked up): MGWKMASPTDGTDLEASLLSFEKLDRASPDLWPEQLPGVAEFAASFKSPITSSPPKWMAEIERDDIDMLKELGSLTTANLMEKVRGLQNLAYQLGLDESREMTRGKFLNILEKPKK
inactive: duvelisib -0.087 | [8] -0.059 | dasatinib -0.049 | mubritinib -0.117

LDLRAP1 (UniProt Q5SW96)
inactive: crizotinib 0.004 | doramapimod 0.18 | ispinesib -0.088 | bafetinib -0.011 | [7] 0.14

IPP (UniProt Q9Y573)
inactive: bafetinib -0.225

LAPTM4B (UniProt Q86VI4)
inactive: [3] 0.012 | gandotinib 0 | bafetinib 0.024 | [9] -0.137 | mubritinib 0.017

MAPK11 (UniProt Q15759)
inactive: crizotinib -0.115 | gandotinib -0.083 | tozasertib 0.268 | ispinesib -0.334 | [9] -0.116 | [7] -0.024

LMNA isoform 2 (UniProt P02545)
inactive: tozasertib 0.357

MAPRE3 isoform 2 (UniProt Q9UPY8)
UniProt Q9UPY8, sequence (Q9UPY8 whole entry, looked up): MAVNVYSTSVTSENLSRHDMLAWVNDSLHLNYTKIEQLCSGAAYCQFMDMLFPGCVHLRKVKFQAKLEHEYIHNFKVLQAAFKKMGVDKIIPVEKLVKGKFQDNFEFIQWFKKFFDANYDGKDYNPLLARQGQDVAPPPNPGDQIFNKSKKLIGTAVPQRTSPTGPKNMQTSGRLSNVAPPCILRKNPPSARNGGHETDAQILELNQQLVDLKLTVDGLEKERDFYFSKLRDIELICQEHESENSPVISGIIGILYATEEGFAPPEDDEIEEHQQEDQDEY
inactive: crizotinib 0.22 | [1] 0.06 | tozasertib -0.264 | doramapimod 0.007 | nilotinib -0.539 | [5] -0.355 | [6] -0.118 | [2] -0.028 | tipifarnib 0.201

MAPK7 (UniProt Q13164)
inactive: [4] 0.03 | gandotinib 0.304 | doramapimod 0.057 | [9] 0.034
active: crizotinib 0.773

LRRCC1 (UniProt Q9C099)
inactive: duvelisib 0.09 | tozasertib 0.006 | [8] 0.013 | ispinesib -0.301 | dasatinib 0.017 | [7] 0.063

MFSD1 isoform 6 (UniProt Q9H3U5)
UniProt Q9H3U5, sequence (Q9H3U5 whole entry, looked up): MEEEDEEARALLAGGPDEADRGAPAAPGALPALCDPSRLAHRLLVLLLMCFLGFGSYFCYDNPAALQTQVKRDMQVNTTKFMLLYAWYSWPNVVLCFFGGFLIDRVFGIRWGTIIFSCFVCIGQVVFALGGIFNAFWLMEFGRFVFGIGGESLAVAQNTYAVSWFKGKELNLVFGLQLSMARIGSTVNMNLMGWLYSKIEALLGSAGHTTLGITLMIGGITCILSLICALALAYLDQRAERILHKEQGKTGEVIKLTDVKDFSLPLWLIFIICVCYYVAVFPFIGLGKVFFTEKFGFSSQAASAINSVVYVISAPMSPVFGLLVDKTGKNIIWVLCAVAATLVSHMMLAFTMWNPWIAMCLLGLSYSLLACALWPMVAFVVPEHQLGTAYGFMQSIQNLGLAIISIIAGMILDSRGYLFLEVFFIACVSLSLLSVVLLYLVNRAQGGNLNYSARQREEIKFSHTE
active: ispinesib -0.367
inactive: [3] 0.035 | [4] 0.076 | [1] -0.03 | gandotinib -0.077 | tozasertib 0.041 | bafetinib -0.123 | [9] 0.066 | nilotinib -0.017 | [5] 0.046 | [6] -0.016 | [2] -0.034 | [7] 0.033 | tipifarnib 0.05 | mubritinib 0.005

LAMP2 isoform 2 (UniProt P13473)
inactive: [4] 0.119 | [1] -0.051 | gandotinib 0.066 | tozasertib -0.071 | [8] 0.011 | doramapimod 0.002 | bafetinib -0.014 | [9] -0.014 | nilotinib 0.018 | [5] -0.009 | dasatinib -0.047 | [6] 0 | [2] 0.005 | tipifarnib 0.126 | mubritinib 0.003
active: crizotinib -0.424 | duvelisib 0.344

MBLAC1 (UniProt A4D2B0)
UniProt A4D2B0, sequence (A4D2B0 whole entry, looked up): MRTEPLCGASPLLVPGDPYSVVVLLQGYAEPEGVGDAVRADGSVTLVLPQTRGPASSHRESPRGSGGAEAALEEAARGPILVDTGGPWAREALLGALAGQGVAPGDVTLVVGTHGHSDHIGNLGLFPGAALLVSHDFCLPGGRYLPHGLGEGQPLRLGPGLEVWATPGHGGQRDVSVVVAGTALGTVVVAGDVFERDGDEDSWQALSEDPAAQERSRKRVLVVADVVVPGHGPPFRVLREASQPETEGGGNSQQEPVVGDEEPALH
inactive: crizotinib 0.038 | [1] -0.007 | duvelisib 0.019 | gandotinib -0.056 | [8] -0.017 | doramapimod 0.169 | ispinesib -0.142 | bafetinib -0.017 | [9] 0.065 | dasatinib -0.129 | [2] 0.086 | [7] -0.125 | tipifarnib 0.094 | mubritinib -0.045

MARCHF3 (UniProt Q86UD3)
inactive: [3] 0.243 | [4] 0.029 | bafetinib 0.109 | nilotinib 0.156 | [5] 0.15 | [6] 0.036 | tipifarnib 0.001

IGFBP6 (UniProt P24592)
UniProt P24592, sequence (P24592 whole entry, looked up): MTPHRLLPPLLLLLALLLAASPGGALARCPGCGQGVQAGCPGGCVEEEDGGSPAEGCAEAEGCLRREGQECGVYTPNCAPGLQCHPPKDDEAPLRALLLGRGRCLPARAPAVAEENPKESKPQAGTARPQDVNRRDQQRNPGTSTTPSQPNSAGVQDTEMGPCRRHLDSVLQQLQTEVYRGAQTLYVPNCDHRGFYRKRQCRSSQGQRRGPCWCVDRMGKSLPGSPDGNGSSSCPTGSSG
active: ispinesib -0.712
inactive: [1] -0.035 | duvelisib 0.063 | [8] 0.14 | dasatinib -0.038 | [2] 0.152 | [7] 0.006

MGRN1 isoform 2 (UniProt O60291)
inactive: crizotinib -0.015 | [1] 0.225 | gandotinib 0.06 | tozasertib -0.136 | doramapimod 0.012 | ispinesib -0.225 | bafetinib -0.07 | [9] -0.227 | [2] -0.149 | [7] 0.027 | tipifarnib 0.2

MED29 (UniProt Q9NX70)
UniProt Q9NX70, sequence (Q9NX70 whole entry, looked up): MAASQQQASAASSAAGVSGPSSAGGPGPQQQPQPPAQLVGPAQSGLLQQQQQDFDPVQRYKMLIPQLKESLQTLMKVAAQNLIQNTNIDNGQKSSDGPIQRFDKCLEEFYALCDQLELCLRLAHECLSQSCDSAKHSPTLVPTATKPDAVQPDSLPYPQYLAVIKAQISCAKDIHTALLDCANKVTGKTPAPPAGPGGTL
inactive: duvelisib -0.025 | [8] 0.171 | nilotinib 0.017 | [5] 0.027 | dasatinib 0.226 | [6] -0.14 | tipifarnib 0.169 | mubritinib -0.136

Reference: the supplement of paper PMC10849652
